Measurements: PubChem BioAssay (NCI)
This is part of a sample that, as a whole, favours compounds with a hit. Of some 83,000 tested, about 20% had one in any assay.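 The test compound was applied at a single concentration to cells in 96-well plates for 48 hours, and percent growth was recorded.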 Unmarked numbers belong to inactive results. Active and inactive are the calls of the source. How the source made its calls: active means growth percent below 10; inactive means the rest.

Tests used:
Assay in all cases: NCI-60 one-dose screen, 48 h (100 = growth as untreated, 0 = no growth, -100 = all killed)
Conditions in all cases: 10 µM unless noted
[1] = tested on: NCI-H23 lung
[2] = tested on: NCI-H226 lung
[3] = tested on: NCI-H322M lung
[4] = tested on: HOP-62 NSCLC
[5] = tested on: NCI-H460 lung
[6] = tested on: HOP-92 NSCLC
[7] = tested on: NCI-H522 lung
[8] = tested on: A549/ATCC NSCLC
[9] = tested on: 786-0 renal
[10] = tested on: COLO 205 colon
[11] = tested on: DU-145 prostate
[12] = tested on: K-562 leukemia
[13] = tested on: MALME-3M melanoma
[14] = tested on: MDA-MB-231 breast
[15] = tested on: RXF 393 renal
[16] = tested on: SF-268 CNS
[17] = tested on: SF-295 CNS
[18] = tested on: SF-539 CNS
[19] = tested on: UACC-257 melanoma
[20] = tested on: M14 melanoma

| SMILES | growth [1] | growth [2] | growth [3] | growth [4] | growth [5] | growth [6] | growth [7] | growth [8] | growth [9] | growth [10] | growth [11] | growth [12] | growth [13] | growth [14] | growth [15] | growth [16] | growth [17] | growth [18] | growth [19] | growth [20] |
| --- | --- | --- | --- | --- | --- | --- | --- | --- | --- | --- | --- | --- | --- | --- | --- | --- | --- | --- | --- | --- |
| Cc1cnc(N)nc1OCC(C)(C)CNC(=O)c1cccc(-c2ccc(S(=O)(=O)Nc3ccc4c(c3)N(C(=O)C3CC3)CCC4)cc2)c1 | 48.6% | 59.3% | 84.2% | 59.7% | 53.9% | 53.5% | 65.4% | 49.9% | 90.6% | 55.5% | 77.4% | 34.3% | 80.7% | 68.1% | 74.6% | 67.5% | 55.3% | 75.2% | 46.6% | 96.4% |
| CC(C)C1=NOC(=O)C1=Cc1cn(-c2ccco2)nc1-c1ccccc1 | 96.6% | 102% | 102% | 79.1% | 93.8% | 94.1% | 84.8% | 99.2% | 89.1% | 103% | 94.6% | 62.1% | 104% | 92% | 80.6% | 90.5% | 99.2% | 99.9% | 106% | 85.6% |
| CCNC(=O)N1CCc2c(Cl)c3c(c(OC)c2[C@@H]1[C@H]1OCc2c1ccc(OC)c2OC)OCCO3 | 32.6% | 60.1% | 30.1% | 35.3% | 9.88% (active) | 44.5% | 11.6% | 35.2% | 26.9% | -11% (active) | 10.9% | 10.4% | 29.6% | 43.2% | -39.8% (active) | 45.3% | 8.12% (active) | -41.3% (active) | 55.3% | 1.38% (active) |
| Cn1cc(-c2noc(-c3cn(C)c4ncc(F)cc34)n2)c2cc(Cl)ccc21 | 81.3% | 95.7% | 50.3% | 68.4% | 2.39% (active) | 64.3% | 74.2% | 33.9% | 9.09% (active) | 55.5% | 80.3% | 77.2% | 48.1% | 52.7% | 78% | 69.2% | 41.6% | 46% | 96.5% | 78.6% |
| c1ccc(-c2nnc(-c3c[nH]c4ncccc34)s2)cc1 | 92.6% | 87.9% | 95.7% | 98.6% | 96.4% | 104% | 87.7% | 95.6% | 104% | 115% | 87.4% | 83.9% | 88% | 86.8% | 94.5% | 86.2% | 96.8% | 96.9% | 109% | 97.8% |
| Cc1cccc(C[C@H](NC(=O)Nc2ccc(C)cc2F)C(=O)N[C@@H]2C(=O)N3C[C@H](O)C[C@H]3C(=O)N3CCN(C)C[C@H]3C(=O)N[C@@H](C)C(=O)N3C[C@H](C)C[C@H]3C(=O)O[C@H]2C)c1 | 38.1% | 53.9% | 73.3% | 57.9% | 42.5% | 38.9% | 38% | 43.5% | 84.2% | 12.4% | 38.4% | 23.1% | 39.9% | 18.7% | 79.1% | 31.6% | 45% | 50.7% | 27.3% | 79.9% |
| CC(C)=CC/C=C(/C)[C@H]1CC[C@]2(C)[C@@H]1CC[C@@H]1[C@@]3(C)CCCNC(C)(C)[C@@H]3CC[C@]12C | -61.7% [100 µM] (active) | -49.5% [100 µM] (active) | -99.4% [100 µM] (active) | -48.3% [100 µM] (active) | -74.2% [100 µM] (active) | -56.6% [100 µM] (active) | -59.3% [100 µM] (active) | -51.8% [100 µM] (active) | -56.2% [100 µM] (active) | -62.4% [100 µM] (active) | -78.7% [100 µM] (active) | -19.2% [100 µM] (active) | -78.9% [100 µM] (active) | -74.7% [100 µM] (active) | -70.1% [100 µM] (active) | -48% [100 µM] (active) | -77.8% [100 µM] (active) | -86% [100 µM] (active) | -72.3% [100 µM] (active) | -58.6% [100 µM] (active) |
| CNC(=O)c1cc(Oc2ccc3nc(NC(=O)c4ccc5ncccc5c4)sc3c2)ccn1 | 92.7% | 68.6% | 99% | 112% | 98.6% | 110% | 54.3% | 76.5% | 98.4% | 95.8% | 105% | 93.7% | 80.5% | 98.6% | 109% | 97.4% | 86.9% | 107% | 93.1% | 102% |
| O=C(COc1cccc(/C=C2\Oc3ccccc3C2=O)c1)c1ccc([N+](=O)[O-])cc1 | 79.9% | 85.8% | 115% | 103% | 95.7% | 78.1% | 57% | 90% | 102% | 107% | 111% | 70.7% | 108% | 72.6% | 97.6% | 96.2% | 197% | 97.4% | 97.6% | 100% |
| O=C(O)c1cn(C2CC2)c2cc(N3CCN(Cc4cc(Cl)ccc4O)CC3)c(F)cc2c1=O | 78.8% | 82.8% | 77.9% | 64.1% | 52% | 59.9% | 67.5% | 30.4% | 85.1% | 75.7% | 95.2% | 46.5% | 80.7% | 71.3% | 60.2% | 75.8% | 34.3% | 74% | 80.7% | 59.2% |
| CC(C)=CCC[C@](C)(O)[C@H]1CC[C@]2(C)[C@@H]1CC[C@@H]1[C@@]3(C)CC[C@H](OC(=O)CCC(=O)O)C(C)(C)[C@@H]3CC[C@]12C | 16.9% [100 µM] | 27.4% [100 µM] | 27.4% [100 µM] | -5.43% [100 µM] (active) | 4.47% [100 µM] (active) | 13.3% [100 µM] | 9.19% [100 µM] (active) | 19.5% [100 µM] | 23% [100 µM] | 12.9% [100 µM] | 40.8% [100 µM] | 24.2% [100 µM] | 10.5% [100 µM] | 13.5% [100 µM] | 37.8% [100 µM] | 52% [100 µM] | 4.05% [100 µM] (active) | 31% [100 µM] | 28.3% [100 µM] | 30.2% [100 µM] |
| Cc1ccc2c(c1)/C(=N\N=C/c1cn(C(C)C)c3ccccc13)C(=O)N2 | 61.7% | 56.1% | 61.1% | 49% | 40.5% | 71.8% | 14.4% | 60.8% | 93% | -29.8% (active) | 72.2% | 22.1% | 16.2% | 50.5% | 22.5% | 66.4% | 68.2% | 58.6% | 59.5% | 54% |
| O=C(NCCO)c1cccnc1 | 102% | 92.7% | 95.9% | 91.9% | 98.9% | 82.7% | 73% | 88.5% | 97% | 105% | 109% | 95.2% | 105% | 112% | 112% | 100% | 101% | 101% | 87.7% | 104% |
